Rows were chosen to be rich in hits. Some 12% of all compounds tested hit in one or more screens of this group.
Pf growth 96h: Primary qHTS for delayed death inhibitors of the malarial parasite plastid, 96 hour incubation; 320,000 tested, 6.9% active; P. falciparum luciferase reporter growth, 96 h; AID 504834, 2011; Potency, µM (highest dose often 28.7 µM), hits mostly inhibitors
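Two parasite generations (96 h, 37 C, 5% CO2) of compound exposure in infected erythrocytes (0.05% parasitemia, 2% hematocrit). Luciferase-reporter P. falciparum; decreased luminescence indicates inhibited growth, aimed at apicoplast-acting delayed death.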
AmpC inh detg: qHTS Inhibitors of AmpC Beta-Lactamase (assay with detergent). AID 485294, 2010. 370,000 tested, 0.041% active. Potency, µM (highest dose often 114 µM), hits mostly inhibitors. P00811. AmpC hydrolysis of nitrocefin, absorbance 480 nm, 0.01% Triton; also: nearly all actives have a fitted effect of over 25% in size
Target sequence (P00811 whole entry, looked up): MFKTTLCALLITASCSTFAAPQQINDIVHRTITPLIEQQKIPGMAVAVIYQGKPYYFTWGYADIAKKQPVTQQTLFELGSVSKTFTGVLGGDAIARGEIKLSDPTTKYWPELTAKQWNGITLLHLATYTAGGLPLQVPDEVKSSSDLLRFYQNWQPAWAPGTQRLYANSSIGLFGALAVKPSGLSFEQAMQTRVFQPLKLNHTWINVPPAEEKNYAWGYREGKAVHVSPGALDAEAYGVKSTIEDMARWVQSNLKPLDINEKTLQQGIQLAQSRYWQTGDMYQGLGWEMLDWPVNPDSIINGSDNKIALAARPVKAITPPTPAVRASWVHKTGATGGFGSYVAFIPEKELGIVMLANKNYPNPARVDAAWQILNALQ
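20 mM phosphate pH 7.0 + 0.01% (detergent screen) or 0.0001% Triton X-100; 5.3 nM AmpC reagent; cpd preinc 15 min RT; nitrocefin (800 uM stock) to start; A480 q20 s × 4 min; Activity was normalised to no-enzyme and no-compound control wells.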
AmpC no deterg: qHTS Inhibitors of AmpC Beta-Lactamase (assay without detergent); Potency, µM (series often up to 57.1 µM), usual class: inhibitors; AmpC nitrocefin hydrolysis, absorbance 480 nm, 0.0001% Triton; 330,000 tested, 0.52% active; also: nearly all actives have a fitted effect of over 20% in size
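20 mM phosphate pH 7.0 + 0.01% (detergent screen) or 0.0001% Triton X-100; 5.3 nM AmpC reagent; cpd preinc 15 min RT; nitrocefin (800 uM stock) to start; A480 q20 s × 4 min; Activity was normalised to no-enzyme and no-compound control wells.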
SARS PLP yeast: qHTS of Yeast-based Assay for SARS-CoV PLP; S. cerevisiae expressing SARS-CoV PLpro, growth rescue; 330,000 tested, 0.19% active; AID 485353, 2010; Potency, µM (doses to about 32.9 µM), usual class: activators; calls by dose curve; also: nearly all actives have a fitted effect of over 55% in size
Sm TGR inh: qHTS Assay for the Inhibitors of Schistosoma Mansoni Peroxiredoxins; Schistosoma mansoni thioredoxin glutathione reductase (TGR), Q962Y6; purified TGR, DTNB reduction, TNB absorbance 405 nm; Potency, µM (titrated, usually from 114 µM), most hits filed as inhibitors; 360,000 tested, 3% active; AID 485364, 2010; also: nearly all actives have a fitted effect of over 60% in size
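First, TGR (20 nM dispensed) and NADPH were mixed with compound. Second, a 15 min room-temperature incubation followed. Third, further NADPH and then DTNB were added to start the reaction. Finally, TNB absorbance was monitored kinetically.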
Pf growth 48h: Primary qHTS for delayed death inhibitors of the malarial parasite plastid, 48 hour incubation; P. falciparum luciferase growth in erythrocytes, 48 h; Potency, µM (highest dose often 28.7 µM), actives largely listed as inhibitors; 310,000 tested, 5.9% active; AID 504832, 2011
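Luciferase-expressing P. falciparum in infected erythrocytes (2% hematocrit, 0.1% parasitemia final) in RPMI 1640/0.5% Albumax were exposed to compound for 48 hours at 37 C, 5% CO2; growth read as luminescence.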
Of the large screens only hits and unclear results are named; the others gave an inactive call. Unless noted, calls follow the shape of the dose curve; as a rule, active = well fitted curve in the direction sought with a large enough effect; inconclusive = small, poorly fitted or top-dose-only effect, or another doubt; inactive = no such curve, though single readings can be large; an effect the other way counts as inactive or inconclusive.

O=C(Cc1c(F)cccc1Cl)Nc1ccc(S(=O)(=O)Nc2nccs2)cc1	Pf growth 48h inconclusive
Cc1ccc(C(=O)N2N=C(c3cccc(NS(C)(=O)=O)c3)CC2c2cccs2)cc1 (stereo unspecified)	Pf growth 96h inconclusive
COc1ccc(NC(=O)COc2ccc(/C=C/c3cc[n+](C)cc3)cc2OC)cc1	Pf growth 48h 1.9µM
COc1ccccc1Nc1nn2c(=O)c3ccc(C(=O)NCCC4=CCCCC4)cc3nc2s1	none (no result: Pf growth 96h, AmpC no deterg, SARS PLP yeast, Pf growth 48h)
COc1ccc(NC(=O)CN2CCc3ccccc3C2)cc1S(=O)(=O)N1CCOCC1	Pf growth 96h inconclusive, Pf growth 48h inconclusive
Cc1ccc(S(=O)(=O)N2CCN(C(=O)CN3CCOCC3)C2c2ccccc2)cc1 (stereo unspecified)	Sm TGR inh 40µM
O=C(O)Cn1cc(/C=C2\C(=O)NC(=O)N(c3ccc(F)cc3)C2=O)c2ccccc21	Pf growth 96h inconclusive, Sm TGR inh inconclusive
CC(=O)N1CCCc2cc(S(=O)(=O)CCC(=O)Nc3cccc(C)c3C)ccc21	Pf growth 96h inconclusive
Cc1ccc2nsnc2c1NC(=S)NC(=O)c1ccco1	Sm TGR inh 45µM
CCOC(=O)C1(Cc2ccc(OC)cc2)CCN(C(=O)Cn2cnnn2)CC1	Pf growth 96h 1.85µM
COC(=O)c1[nH]c2ccc(Br)cc2c1NC(=O)CN1CCN(C2CCCCC2)CC1	Pf growth 96h 2.6µM, Pf growth 48h inconclusive
O=C(Nc1ccc(Cl)cc1)Nc1cccc(C(=O)O)c1	Pf growth 96h 3.7µM
O=C(NCc1ccc(Cl)cc1)C1CCN(c2ncnc3c2nc2n3CCCCC2)CC1	none (no result: Pf growth 96h, AmpC no deterg, SARS PLP yeast, Pf growth 48h)
Cc1nn(C(=O)c2cccc(F)c2)c(C)c1S(=O)(=O)N1CCOCC1	Sm TGR inh inconclusive (no result: Pf growth 96h, AmpC no deterg, SARS PLP yeast, Pf growth 48h)
O=C(Nc1cccc(NC(=O)c2cncc(Br)c2)c1)c1cncc(Br)c1	Pf growth 96h inconclusive, AmpC inh detg inconclusive, Pf growth 48h 3.7µM
CCC(C(=O)NCc1ccccc1OC)n1nc(C)n2c(cc3sccc32)c1=O (stereo unspecified)	none (no result: Pf growth 96h, AmpC no deterg, SARS PLP yeast, Pf growth 48h)
O=C(/C=C/c1ccc([N+](=O)[O-])cc1)c1cccnc1	Sm TGR inh 15.8µM
CSc1nc(N(C)NC(=O)c2ccc(F)cc2)c2ccccc2n1	Pf growth 96h 2.3µM, Pf growth 48h 2.1µM
CC1CCC(C(C)C)C(OCC(O)CN2CCN(Cc3ccccc3)CC2)C1 (stereo unspecified)	Pf growth 96h inconclusive, Pf growth 48h 11.7µM
CC(=O)N1c2ccc(S(=O)(=O)N(C)Cc3ccco3)cc2CC1C (stereo unspecified)	AmpC inh detg inconclusive
CCCC(=O)Nc1ccccc1Sc1ncnc2scc(-c3ccccc3)c12	Pf growth 48h 4.7µM
COc1cc(C2NC(=S)NC(C)=C2C(=O)Nc2ccc(C)cc2)ccc1O (stereo unspecified)	none
OCC1(CC2CCCCO2)CCN(Cc2nc3ccccc3[nH]2)CC1 (stereo unspecified)	none
CN(C)S(=O)(=O)c1ccc(C(=O)N2CCN=C2SCc2cccnc2)cc1	Pf growth 96h inconclusive, SARS PLP yeast 20µM (no result: Pf growth 48h)
CCN1C(=O)[C@H]2[C@@H](c3ccc(C)cc3)N3C(=O)N(c4ccc(OC)cc4)C(=O)[C@@]3(Cc3ccc(Cl)cc3)[C@H]2C1=O	Pf growth 96h inconclusive
Cc1ccc(S(=O)(=O)N2CCN(C(=O)C(F)(F)F)C2c2ccc(N(C)C)cc2)cc1 (stereo unspecified)	Pf growth 96h 13µM
O=C(NCCc1ccc(Cl)cc1)C1CCN(S(=O)(=O)N2CCC3(CC2)OCCO3)CC1	Pf growth 96h inconclusive
CCc1ccc(NC(=O)C2CCN(S(=O)(=O)c3c(C)noc3C)CC2)cc1	Pf growth 96h 5.9µM
Cc1ccc(O)c(C2=NNC(c3ccc(Cl)cc3)C2)c1 (stereo unspecified)	Pf growth 96h inconclusive, Sm TGR inh 44.7µM, Pf growth 48h inconclusive
CCOc1ccc(C(=O)N[C@H](C(=O)Nc2ccc(OC)c(S(=O)(=O)N3CCOCC3)c2)C(C)C)cc1	Pf growth 96h inconclusive, Pf growth 48h inconclusive
